Results on 14 molecules are retold here after PubChem BioAssay (NCI).

The panel holds about 83,000 compounds, 20% with a hit somewhere; the sample as a whole holds those more often.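 Values shown are percent growth following 48 h exposure of cells in 96-well plates to a single concentration of compound; below 10 was considered active.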 Values without a mark were called inactive. The source made the active and inactive calls.

Among the test systems are NCI-H23 lung; NCI-H226 lung; HOP-62 NSCLC; NCI-H460 lung; HOP-92 NSCLC; NCI-H522 lung; A549/ATCC NSCLC; 786-0 renal; COLO 205 colon.
Assay in all cases: NCI-60 one-dose screen, 48 h (100 = growth as untreated, 0 = no growth, -100 = all killed)
Holding throughout (conditions): 10 µM unless noted

Regarding `O=S(=O)(Nc1ccc(Br)c(Cl)c1)c1ccc(-c2cnc(C3CC3)o2)cc1`, the growth is 29.7% in the assay with NCI-H23 lung; 55.3% in the assay with NCI-H226 lung; 32.6% with HOP-62 NSCLC; 11.9% with NCI-H460 lung; 40.8% with HOP-92 NSCLC; -17.7% (active) in the assay with NCI-H522 lung. The growth is 24.9% in the assay with A549/ATCC NSCLC, 39% in the assay on 786-0 renal and -2.39% (active) in the assay with COLO 205 colon.

Regarding `COc1cc(C=Nc2oc(-c3ccccc3)c(-c3ccccc3)c2C#N)cc(CN2CCCCC2)c1O`, the growth with NCI-H23 lung was 88.6%; with NCI-H226 lung, 90.5%; with HOP-62 NSCLC, 97.8%; in the assay with NCI-H460 lung, 101%; in the assay with HOP-92 NSCLC, 103%; with NCI-H522 lung, 88%. The growth with A549/ATCC NSCLC was 105%; in the assay with 786-0 renal it was 102%; with COLO 205 colon, 122%.

Regarding `Cc1ccc(O)c(N2C(=NCc3ccco3)NS(=O)(=O)c3cnccc32)c1`, the growth with NCI-H23 lung was 95.2%; in the assay with NCI-H226 lung, 101%; with HOP-62 NSCLC, 100%; with NCI-H460 lung, 104%; in the assay on HOP-92 NSCLC, 27.7%; in the assay with NCI-H522 lung it was 93.3%. Besides, the growth in the assay on A549/ATCC NSCLC was 83.7%; with 786-0 renal, 105%; in the assay on COLO 205 colon it was 125%.

With `O=C(Oc1cccnc1)c1ccsc1Nc1ccnc(C(F)(F)F)c1`, the growth was 35.4% with NCI-H23 lung; 98.6% in the assay on NCI-H226 lung; 96% in the assay with HOP-62 NSCLC; 105% with NCI-H460 lung; 44.6% in the assay on HOP-92 NSCLC; 44.8% in the assay on NCI-H522 lung. The growth in the assay on A549/ATCC NSCLC was 98.2%; in the assay with 786-0 renal, 108%; in the assay with COLO 205 colon, 101%.

As for `COc1ccc(-c2nc3ccc(-c4nc5ccc(N6CCN(C)CC6)cc5[nH]4)cc3[nH]2)cc1OC`, the growth with NCI-H23 lung was 62.7%; in the assay with NCI-H226 lung it was 54.6%; in the assay on HOP-62 NSCLC, 76.9%; in the assay with NCI-H460 lung it was 103%; with HOP-92 NSCLC, 89.8%; with NCI-H522 lung it was 13.7%. Moreover, the growth with A549/ATCC NSCLC is 96.1%; with 786-0 renal it was 79.1%; in the assay with COLO 205 colon, 25.5%.

As for `CC(=O)OC[C@H]1O[C@H](OC(C)=O)[C@H](NC(=O)/C=C/CCl)[C@@H](OC(C)=O)[C@@H]1OC(C)=O`, the growth was 75.4% in the assay with NCI-H23 lung; 109% in the assay with NCI-H226 lung; 96.1% with HOP-62 NSCLC; 96.6% with NCI-H460 lung; 76.6% with HOP-92 NSCLC; -64% (active) in the assay with NCI-H522 lung. Moreover, the growth is 87.6% in the assay on A549/ATCC NSCLC, 68% with 786-0 renal and 74.9% in the assay with COLO 205 colon.

On to `CC1=C[C@H]2c3c(c(O)c(O)c4oc5ccccc5c(=O)c34)[C@H](c3cc(O)c(O)c4oc5ccccc5c(=O)c34)[C@H]2C(C)(C)C1`, for which the growth with NCI-H23 lung was -4.58% (active); in the assay with NCI-H226 lung, -14.4% (active); in the assay with HOP-62 NSCLC, -9.58% (active); in the assay on NCI-H460 lung, -37.6% (active); in the assay with HOP-92 NSCLC, -5.31% (active); in the assay on NCI-H522 lung, -18.3% (active). The growth was -11.8% (active) with A549/ATCC NSCLC, -76.6% (active) with 786-0 renal and 10.7% in the assay with COLO 205 colon.

Consider `CC[C@@H]1O[C@H](O[C@@H](c2cnc[nH]2)[C@H](NC(=O)c2nc([C@H](CC(N)=O)NC[C@@H](N)C(N)=O)nc(N)c2C)C(=O)N[C@H](C)[C@H](O)[C@H](C)C(=O)N[C@@H](C(=O)NCCc2nc(-c3nc(C(=O)NCCCCN=C(N)N)cs3)cs2)[C@@H](C)O)[C@H](O[C@@H]2O[C@H](CO)[C@H](O)[C@H](OC(N)=O)[C@@H]2O)[C@H](C)[C@@H]1C`, for which the growth in the assay with NCI-H23 lung was 20.9%; in the assay on NCI-H226 lung, 13%; in the assay with HOP-62 NSCLC it was 15.6%; in the assay with NCI-H460 lung it was 12.5%; in the assay with HOP-92 NSCLC, 11.4%; with A549/ATCC NSCLC it was 36.6%. Besides, the growth with 786-0 renal is 25.4%; in the assay with COLO 205 colon, 64.2%.

In the case of `CCOc1cc2ncc(C#N)c(Nc3ccc(OCc4cccc(F)c4)c(Cl)c3)c2cc1NC(=O)CCCCC1CCSS1` (stereo not given), the growth in the assay with NCI-H23 lung was 101%; in the assay with NCI-H226 lung it was 88.9%; in the assay with HOP-62 NSCLC, 94.4%; in the assay with NCI-H460 lung, 98%; in the assay on HOP-92 NSCLC it was 78.9%; in the assay on NCI-H522 lung, 66.4%. The growth was 73.6% in the assay with A549/ATCC NSCLC, 89.1% in the assay on 786-0 renal and 103% with COLO 205 colon.

In the case of `Cc1ccc2c(C(C[N+](=O)[O-])c3ccco3)c(-c3ccccc3)[nH]c2c1` (stereo not given), the growth was 51.3% in the assay on NCI-H23 lung; 46.5% in the assay on NCI-H226 lung; 24% in the assay with HOP-62 NSCLC; 13.9% with NCI-H460 lung; 39.9% in the assay on HOP-92 NSCLC; -11.7% (active) in the assay with NCI-H522 lung. The growth in the assay with A549/ATCC NSCLC was 33.3%; in the assay on 786-0 renal, 31.2%; with COLO 205 colon, 21.8%.

With `Nc1ccc(-c2cc3c(NCc4ccccc4)ncnc3s2)cc1`, the growth in the assay on NCI-H23 lung is 66.6%; in the assay on NCI-H226 lung, 65.9%; in the assay on HOP-62 NSCLC, 92.1%; in the assay with NCI-H460 lung, 90.7%; in the assay on HOP-92 NSCLC it was 85.5%; with NCI-H522 lung it was 72.5%. Moreover, the growth with A549/ATCC NSCLC is 70.9%; in the assay with 786-0 renal, 79.2%; in the assay on COLO 205 colon it was 108%.

Take `COc1cc2c(cc1O)CC[C@@H]1[C@@H]2CC[C@]2(C)[C@@H](NCCN(C)C)CC[C@@H]12`: the growth with NCI-H23 lung was -77.2% (active); with NCI-H226 lung it was -86.2% (active); in the assay on HOP-62 NSCLC, -76.3% (active); in the assay with NCI-H460 lung, -84.7% (active); in the assay with HOP-92 NSCLC it was -81.7% (active); in the assay with NCI-H522 lung, -94.3% (active). The growth in the assay with A549/ATCC NSCLC was -81.6% (active); in the assay on 786-0 renal, -84.3% (active); with COLO 205 colon, -71% (active).

For the molecule `C(=N/Nc1ncc(-c2cc3cc(-c4ccccc4)ccc3o2)s1)/c1cccs1`, the growth is 99.9% with NCI-H23 lung; 104% with NCI-H226 lung; 118% in the assay on HOP-62 NSCLC; 7.38% (active) in the assay with NCI-H460 lung; 105% with HOP-92 NSCLC; 86.1% with NCI-H522 lung. Further, the growth in the assay on A549/ATCC NSCLC was 13.3%; in the assay with 786-0 renal, 101%; in the assay on COLO 205 colon, 72.4%.

On to `Cc1ccc(OC(=O)c2ccc(Cl)cc2)cc1`, for which the growth in the assay with NCI-H23 lung is 99.2%; in the assay on NCI-H226 lung, 97.3%; in the assay on HOP-62 NSCLC, 84.5%; in the assay with NCI-H460 lung it was 111%; with HOP-92 NSCLC it was 100%; in the assay on NCI-H522 lung it was 76.1%. Further, the results for the growth in the assay on A549/ATCC NSCLC, with 786-0 renal and with COLO 205 colon were 98.4%, 90.2% and 112%, respectively.
